Source: PubChem BioAssay (several laboratories)
SENP8 block-1 = blocks the human protease SENP8 | Q96LD8 | purified SENP8, Z-RLRGG-aminoluciferin cleavage, luminescence | inhibition, % at 10 µM | 330,000 compounds, 1.2% hits | AID 2540; in the data active = inhibition above about 50%
SENP8 block-2 = inhibitors of human SENP8 protease; recombinant SENP8, Nedd8 substrate fluorescence; Q96LD8; 360,000 compounds, 0.64% hits; AID 602440; inhibition, % at 20 µM; in the data active = inhibition mostly above about 40%, no sharp cut-off; inactive = mostly below about 27%
SENP7 inh = blocks the human protease SENP7; recombinant SENP7, Z-RLRGG-aminoluciferin luminescence, 40 min; AID 434973; 330,000 compounds, 1.5% hits; Q9BQF6; inhibition, % at 5 µM;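 active = inhibition above about 50% at the single test dose, limit read from the data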
Target sequence (Q9BQF6 706-1050 limits assumed): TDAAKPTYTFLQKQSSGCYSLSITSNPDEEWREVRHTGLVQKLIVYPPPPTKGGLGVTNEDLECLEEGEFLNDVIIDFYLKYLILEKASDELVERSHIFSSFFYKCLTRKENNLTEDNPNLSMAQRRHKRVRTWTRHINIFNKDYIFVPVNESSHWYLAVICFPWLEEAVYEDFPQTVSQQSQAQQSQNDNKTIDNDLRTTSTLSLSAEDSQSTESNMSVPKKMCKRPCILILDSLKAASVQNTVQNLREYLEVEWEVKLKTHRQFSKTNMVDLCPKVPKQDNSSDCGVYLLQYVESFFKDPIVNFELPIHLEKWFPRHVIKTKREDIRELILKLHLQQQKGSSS
Platelet DG rel = platelet dense granule release activity. inhibition, %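 (compounds screened at 7.5 µM in platelet-rich plasma)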. human platelet-rich plasma, SFLLRN dense granule ATP release, luminescence. 300,000 compounds, 0.22% hits. AID 1663;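 active = mean replicate score, as percent of positive control, at or above 50; inconclusive = mean below 50 but at least one replicate at or above 50; inactive = mean and every replicate below 50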
SENP6 block = SENP6 protease inhibition. Q9GZR1. Recombinant SENP6 catalytic domain, aminoluciferin luminescence. AID 2599. 330,000 compounds, 1.8% hits. inhibition, % at 10 µM;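 active = inhibition above about 50% at the single tested dose, limit read from the data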
SENP8 conf = human SENP8 inhibition, confirmed | AID 488912 | inhibition, % at 12.5 µM | 6,200 compounds, 40% hits | Recombinant SENP8, Z-RLRGG-aminoluciferin luminescence, 60 min | shares compounds with SENP7 inh;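 active = mean inhibition across replicates above about 50%, limit read from the data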
SENP6 conf = confirmation of human SENP6 protease inhibitors. shares compounds with SENP7 inh. AID 488915. inhibition, % at 12.5 µM. recombinant SENP6, Z-RLRGG-aminoluciferin luminescence. 6,200 compounds, 58% hits
SENP7 conf = human SENP7 inhibition, confirmed | recombinant SENP7, Z-RLRGG-aminoluciferin luminescence, 40 min | inhibition, % at 12.5 µM | shares compounds with SENP7 inh | 6,200 compounds, 69% hits
Casp3 select = caspase-3 inhibition (SENP selectivity assay). purified caspase-3, Z-DEVD-aminoluciferin luminescence, 60 min. shares compounds with SENP7 inh. inhibition, % at 12.5 µM. 6,200 compounds, 60% hits;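 active = mean inhibition above about 50%, limit read from the data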
Luc interf = counter-screen for SENP inhibitors: luminescence interference; shares compounds with SENP7 inh; inhibition, % at 12.5 µM; 6,200 compounds, 39% hits; Pre-incubated SENP8/Z-RLRGG-aminoluciferin, luciferase luminescence interference;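 active = mean inhibition above about 50% when retested at one dose, limit read from the data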
A number is an active result; i = inactive; ? = inconclusive; nt = no result given. Compounds with a hit are over-represented: about 2.4% of the library has one in this group of screens.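 Rule for the calls, unless noted: active = mean inhibition above about 50% in the one-dose retest (limit read from the data); inactive = the rest.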

SMILES	SENP8 block-1	SENP8 block-2	SENP7 inh	Platelet DG rel	SENP6 block	SENP8 conf	SENP6 conf	SENP7 conf	Casp3 select	Luc interf
COc1ccc(NC(=O)CCNC(=O)c2ccco2)c(OC)c1	i	i	i	i	i	nt	nt	nt	nt	nt
Cc1nc(C)c(-c2csc(Nc3ccccn3)n2)s1	61	i	54	i	74	i	65	88	i	68
CCCCOc1ccc(NC(=O)CCSc2nccn2C)cc1	i	i	i	i	i	nt	nt	nt	nt	nt
O=C(Nc1cccc(-c2ccc(N3CCCCC3)nn2)c1)c1ccc(Br)o1	76	i	83	i	89	73	79	94	82	60
COc1c(N2CCNC(C)C2)c(F)cc2c(=O)c(C(=O)O)cn(C3CC3)c12 (configuration not stated)	i	nt	i	i	i	nt	nt	nt	nt	nt
Cc1nnsc1-c1nc2ccccc2[nH]1	i	i	i	nt	i	nt	nt	nt	nt	nt
O=C(/C=C/c1ccc(OC(F)F)cc1)Nc1cccc(S(=O)(=O)N2CCOCC2)c1	i	i	i	i	i	nt	nt	nt	nt	nt
Cc1ccc(NC(=O)/C=N/OCC(=O)NCc2ccccc2Cl)cc1	i	i	i	i	i	nt	nt	nt	nt	nt
COC(=O)c1sc(-c2ccc(Cl)cc2)cc1N	63.3	i	67.5	i	81.3	53.6	68.8	91.4	i	i
CCOC(=O)c1ccc2nc(NC(=O)c3cccs3)sc2c1	92	i	96	?	56	i	i	86	51	i
O=C(Nc1ccc2ccccc2c1)c1cccc(F)c1	60	i	73	i	i	i	59	87	i	i
Fc1cccc(C2NN=C(c3ccccc3)S2)c1 (configuration not stated)	52	i	97	i	92	i	54	80	65	i
O=C(O)c1ccc(-c2nc(-c3ccc(Cl)cc3Cl)cs2)cc1	i	i	i	i	60	i	i	i	i	i
Cc1c(C(=O)N(CCO)Cc2ccccc2)oc2c(F)cccc12	i	i	i	i	i	nt	nt	nt	nt	nt
COc1cc2c(cc1O)CC[n+]1cc3c(OC)c(OC)ccc3cc1-2	i	i	i	i	i	nt	nt	nt	nt	nt
CN1C(=O)C(CC(=O)O)S/C1=N\N=C\c1ccc(O)cc1O (configuration not stated)	i	i	i	i	60.6	i	i	73.6	79.5	i
O=C1NC(=O)/C(=C/c2ccc(-c3cccc([N+](=O)[O-])c3)o2)S1	66	i	55	i	86	78	60	i	i	i
COC(=O)c1ccc2c(c1)NC(=O)c1ccccc1S2	i	i	i	i	i	nt	nt	nt	nt	nt
Cc1ccc(N(CC(=O)NCc2ccc3c(c2)OCO3)S(C)(=O)=O)cc1	i	i	i	i	i	nt	nt	nt	nt	nt
CN=C1S/C(=C\c2ccc(SC)cc2)C(=O)N1C	62	i	62	i	70	69	67	84	65	i
COc1ccc(CNC(=S)Nc2cccc(OC)c2)cc1	i	i	i	i	i	nt	nt	nt	nt	nt
Cc1cccc(C)c1NC(=O)Cn1c(=O)n(CCCC(=O)NC2CCN(Cc3ccccc3)CC2)c(=O)c2ccccc21	i	i	i	i	i	nt	nt	nt	nt	nt
CC(=O)Oc1ccc(C(=O)Cc2ccc3ccccc3n2)c(O)c1C	i	i	74	i	i	i	i	i	i	i
O=C(Cn1cc(SCc2ccc(Cl)cc2)c2ccccc21)N1CCOCC1	i	i	i	i	66.7	i	64.6	82.4	i	i
COc1ccc(C(=O)Nc2ccc(NC(=O)C3CC3)nc2)cc1	i	i	i	i	i	nt	nt	nt	nt	nt
SMILES	SENP8 block-1	SENP8 block-2	SENP7 inh	Platelet DG rel	SENP6 block	SENP8 conf	SENP6 conf	SENP7 conf	Casp3 select	Luc interf
CCOc1ccc(-c2nc(-c3ccccc3C)no2)cc1	94.5	nt	99.1	i	92.9	70.5	55.5	i	78.1	i
CC[C@@H](C)C(NC(=O)OC(C)(C)C)c1cn([C@@H](Cc2ccc(O)cc2)C(=O)N2CCN(C(=O)OC(C)(C)C)CC2)nn1 (some centres not stated)	i	i	i	i	82	i	i	i	i	i
C=CCNc1nc2ccccc2nc1NS(=O)(=O)c1ccc(Cl)cc1	i	i	i	i	i	nt	nt	nt	nt	nt
Cc1ccc(-c2cc(Cc3ccccn3)c(=O)[nH]n2)cc1	i	i	i	i	i	nt	nt	nt	nt	nt
COc1cccc(NC(=O)c2ccc3c(c2)CCCC3)c1	96.4	i	100.0	i	98.5	98.5	99.0	102.4	96.6	93.6
c1ccc(C2CSc3ccccc3N2)cc1 (configuration not stated)	i	i	i	i	72	i	i	i	i	i
